Source: PubChem BioAssay (National Center for Advancing Translational Sciences (NCATS))
NIH3T3 tox = Cytotoxic Profiling in NIH 3T3 Cell Line of Diverse Libraries Using Quantitative High-Throughput Screening; NIH 3T3 viability, CellTiter-Glo ATP luminescence, 48-72 h; AID 1345082, 2018; 94,000 compounds, 4.3% hits; Potency, µM (highest dose often 96.7 µM), actives largely listed as inhibitors; note: nearly all actives have a fitted effect of over 55% in size
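Mouse fibroblast NIH 3T3 cells, 400 per well, received compound via pintool and were incubated for 48 or 72 hr prior to CellTiter-Glo ATP luminescence measurement.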
Luciferase inh = Firefly luciferase inhibition profiling of diverse chemical library using quantitative high-throughput screening | Luciferin 4-monooxygenase (Photinus pyralis), P08659 | purified P. pyralis luciferase, luminescence, biochemical | Potency, µM (titrated, usually from 115 µM), hits mostly inhibitors | 76,000 compounds, 2.5% hits; note: nearly all actives have a fitted effect of over 65% in size
Target sequence (P08659 whole entry, looked up): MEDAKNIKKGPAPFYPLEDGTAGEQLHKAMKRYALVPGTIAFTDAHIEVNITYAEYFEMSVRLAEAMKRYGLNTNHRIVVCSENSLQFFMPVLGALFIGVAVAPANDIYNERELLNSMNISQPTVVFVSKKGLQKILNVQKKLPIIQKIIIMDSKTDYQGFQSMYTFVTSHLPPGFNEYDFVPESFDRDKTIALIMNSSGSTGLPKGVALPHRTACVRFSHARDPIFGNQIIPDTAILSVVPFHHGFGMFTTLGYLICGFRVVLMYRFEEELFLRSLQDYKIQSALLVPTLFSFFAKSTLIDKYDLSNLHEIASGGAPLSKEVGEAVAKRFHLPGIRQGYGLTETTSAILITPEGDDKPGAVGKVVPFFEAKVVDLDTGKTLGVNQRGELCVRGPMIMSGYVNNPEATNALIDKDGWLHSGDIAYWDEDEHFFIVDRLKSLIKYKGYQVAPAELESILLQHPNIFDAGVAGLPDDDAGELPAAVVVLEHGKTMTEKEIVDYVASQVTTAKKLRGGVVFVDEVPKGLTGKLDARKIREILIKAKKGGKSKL
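Purified P. pyralis luciferase (10nM final) in 50mM Tris acetate pH 7.5, 10mM Mg acetate, 0.01% Tween-20, 0.05% BSA with 10uM D-luciferin and 10uM ATP. Compounds titrated qHTS. Luminescence imaged on CCD.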
NPR1 antag = Natriuretic polypeptide receptor (hNpr1) antagonism - Primary qHTS; Atrial natriuretic peptide receptor 1 (Homo sapiens), P16066; HEK293 hNpr1 GloSensor cGMP, ANP-stimulated luminescence; Potency, µM (top dose mostly 46.3 µM), most hits filed as inhibitors; 76,000 compounds, 1.6% hits; AID 1347048, 2019; calls by dose curve; note: nearly all actives have a fitted effect of over 60% in size
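Compound pre-incubated 30 min at room temperature on GloSensor-loaded HEK293 cells stably carrying hNpr1 and the pGS-40F cGMP biosensor. Stimulation uses hNppA at 0.1 nM final; luminescence is taken at baseline and 20 min post-agonist.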
HEK cytotox = Cytotoxic Profiling in HEK 293 Cell Line of Diverse Libraries Using Quantitative High-Throughput Screening. HEK 293 viability, ATP luminescence (CellTiter-Glo), 48-72 h. Potency, µM (titrated, usually from 115 µM), usual class: inhibitors. 94,000 compounds, 6.6% hits. AID 1345083, 2018; note: nearly all actives have a fitted effect of over 60% in size
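Luminescence from cellular ATP, measured with CellTiter-Glo, indicates HEK 293 viability. Cells plated at 250 cells/well are treated with compound for 48 or 72 hr at 37 degree Celsius before reagent addition.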
Of the large screens only hits and unclear results are named; the others gave an inactive call; ! = not confirmed by another sample. This is a sample that favours compounds with a hit; in the whole collection about 11% have one here. Unless noted, calls come from the whole dose curve; as a rule, active = well fitted curve in the direction sought with a large enough effect; inconclusive = small, poorly fitted or top-dose-only effect, or another doubt; inactive = no such curve, though single readings can be large; an effect the other way counts as inactive or inconclusive.

COCC1CN(C2CCC2)CC12CCN(Cc1ccc(OC)c(OC)c1)CC2 (stereo unspecified)	NIH3T3 tox inconclusive, HEK cytotox inconclusive
OC[C@@H]1CNC[C@H]1C1CCN(Cc2ccc(OC(F)(F)F)cc2)CC1	NIH3T3 tox inconclusive, HEK cytotox 39.8µM
CN1C(=O)[C@@H]2C[C@@H](CN2Cc2nccs2)Oc2ccccc21	HEK cytotox inconclusive
Cc1noc(C)c1-c1cc(-c2cccnc2)cn2cncc12	NIH3T3 tox inconclusive, HEK cytotox inconclusive
CCCS(=O)(=O)N[C@H]1C[C@@H](c2nc(-c3ccc4c(c3)OCO4)no2)N(C)C1	Luciferase inh 45µM, HEK cytotox inconclusive
O=C(Cc1cccc(Cl)c1)N1CCCC(c2nn(-c3ccccc3)c(=O)[nH]2)C1 (stereo unspecified)	NIH3T3 tox inconclusive, HEK cytotox 44.7µM
COc1cc(NC(=O)Cn2ccn3nc(-c4ccccc4)c(CO)c3c2=O)cc(OC)c1OC	NIH3T3 tox inconclusive, HEK cytotox 32µM
COc1cccc(Nc2ncc(-c3ccccc3)c3c2OCC3)c1	Luciferase inh 14.1µM, NPR1 antag inconclusive, HEK cytotox inconclusive
Cc1nnc2ccc(N3CCCN(C(=O)c4cccc(C(F)(F)F)c4)CC3)nn12	NIH3T3 tox inconclusive (no result: Luciferase inh, NPR1 antag)
CCc1nn(-c2ccc(F)cc2)c(Oc2ccccc2)c1CCC(=O)N1CCCC1	NIH3T3 tox inconclusive, HEK cytotox 45µM
O=C(NC1CC1)c1nc(-c2cccc(F)c2)c2cnccn12	NIH3T3 tox inconclusive, HEK cytotox inconclusive
CCc1nn(-c2ccccc2)c(Oc2ccc(C)cc2)c1CCC(=O)N1CCSCC1	NIH3T3 tox inconclusive, HEK cytotox 39.8µM
CN1CC(=O)N(C2CCNC2)Cc2c(NC3CCCCCC3)ncnc21 (stereo unspecified)	none (no result: Luciferase inh, NPR1 antag)
CN1CCC(Cc2ccc(C(=O)O)cc2)CC1	none
Cc1ccc(C(=O)NC2CCN(c3cc(-c4ccc(F)cc4)[nH]n3)C2)cc1C (stereo unspecified)	NIH3T3 tox inconclusive, HEK cytotox inconclusive
COc1ccc(-c2cc(-c3ccc(N4CCOCC4)nc3)cn3cncc23)cc1	NIH3T3 tox inconclusive, Luciferase inh inconclusive, HEK cytotox inconclusive
FC(F)(F)c1ccc(CN2CCNc3cc(Nc4ccccc4)ncc3C2)cc1	NIH3T3 tox 25µM, Luciferase inh inconclusive, NPR1 antag inconclusive, HEK cytotox 45µM
O=C(c1ccc(Cl)cc1)N1CCC2(CC1)Cc1ccccc1NC2=O	NIH3T3 tox 28µM!, HEK cytotox inconclusive
O=c1n(CCN2CCC(N[S+](=O)([O-])c3cccc(C(F)(F)F)c3)C2)nc2n1CCCC2 (stereo unspecified)	none (no result: Luciferase inh, NPR1 antag)
OCc1cccc(-c2cc(-c3cccnc3)c3cncn3c2)c1	none
COc1cccc(C(=O)Nc2ccc3c(c2)CN(Cc2ccc(F)cc2)C(=O)C(C)O3)c1 (stereo unspecified)	NIH3T3 tox inconclusive, HEK cytotox inconclusive
COc1ccc(N2CC3(COCC2=O)CN(c2ccc(C(F)(F)F)cn2)C3)cn1	NIH3T3 tox 40µM
COc1cccc(-c2nc3cc4c(cc3cc2CN2CCSCC2)OCO4)c1OC	NIH3T3 tox inconclusive, HEK cytotox 22.4µM
O=C(NC1CCN(Cc2cccc(-c3ccc(F)cc3F)c2)CC1)c1cccc(Cl)c1	NIH3T3 tox 15.8µM, HEK cytotox 22.4µM! (no result: Luciferase inh, NPR1 antag)
O=C(C1CCCN(Cc2cccc(-c3ccsc3)c2)C1)N1CCN(Cc2ccccc2)CC1 (stereo unspecified)	NIH3T3 tox 39.8µM, HEK cytotox 39.8µM (no result: Luciferase inh, NPR1 antag)
CC(=O)Nc1cccc(-c2ccnc(-c3nnc(C)n3CCc3ccccc3)c2)c1	HEK cytotox inconclusive
CC(C)c1ccc(NC(=O)c2ccc3c(c2)N(C)C2CCCN2C3=O)cc1 (stereo unspecified)	NIH3T3 tox inconclusive, Luciferase inh 16µM, HEK cytotox 45µM
COCCn1c(=O)c(C(=O)N2CCN([S+](=O)([O-])c3cccs3)CC2)nc2cccnc21	none (no result: Luciferase inh, NPR1 antag)
